Rows were chosen to be rich in hits. Some 0.15% of all compounds tested hit in one or more screens of this group.
BCR signal inh: blocks chronic active B-cell receptor signaling. 0.05% of 340,000 active. ABC-DLBCL IkBa-CBG/CBR reporter, luminescence ratio, 4 h. Potency, µM (top dose mostly 46.1 µM), for the others: top-dose activity change, negative = inhibition, actives largely listed as inhibitors; active = well fitted inhibition curve with a large enough effect in the signal ratio, with a control signal flat, not every such curve was filed as active; inconclusive = small, poorly fitted or top-dose-only effect, or effect the other way, or a change in a side signal; the % refers to the signal ratio;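 note: plate controls were basal doxycycline-induced cells for no effect and cells given 10 µM MG132 for full effect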
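Concentration-response series (up to 46 uM) were applied to TMD8 dual-reporter cells for 4 h at 37C with doxycycline. Green/red ratio, after filter-overlap correction, defined %Activity; red signal alone was normalised to basal cells and zero luminescence.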
p53 reactivator: restores transcriptional activity of mutant p53; H1299 p53-A138V BP100-luciferase reporter, luminescence, 24 h; Potency, µM (series often up to 92.2 µM), for the others: at the top dose activity change, positive = activation, hits mostly activators; 0.063% of 320,000 active; AID 504706; note: % of control where 0% means no effect; nearly all actives have a fitted effect of over 45% in size
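p53-null H1299 cells stably carrying temperature-sensitive p53-A138V and a BP100-luciferase reporter were pinned with compounds (4-point, 1:5 series) and held 24 hrs at 37 deg C. Luminescence was read 10 min after detection reagent.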
USP2a inh: blocks human ubiquitin-specific protease USP2a; Potency, µM (highest dose often 38.3 µM), inactives show at the highest dose activity change, negative = inhibition, most hits filed as inhibitors; USP2 core, Ub-CHOP2 coupled fluorogenic reporter, 485/531; O75604; 0.01% of 330,000 active;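 note: plate controls were DMSO wells for no effect and full inhibition by NEM control for full effect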
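Cell-free coupled assay: 10nM USP2 core preincubated 30min RT with compound in Tris-HCl pH 8.0/CaCl2/CHAPS buffer, then 25nM Ub-CHOP2 and 25nM reporter substrate; fluorescence (Ex 485/Em 531) read after 60min RT, normalized to NEM inhibition, concentration-response curves fitted.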
B2AR arrestin: agonists driving beta-arrestin recruitment to human beta2-adrenergic receptor; P07550; beta-arrestin recruitment to beta2AR, cell-based reporter; Potency, µM (doses to about 46.1 µM), for inactives: at the top dose activation, usual class: activators; 0.02% of 330,000 active; AID 492947;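 note: 0% = DMSO controls and full agonism = EC100 isoproterenol or metaproterenol; nearly all actives have a fitted effect of over 65% in size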
Target sequence (P07550 whole entry, looked up): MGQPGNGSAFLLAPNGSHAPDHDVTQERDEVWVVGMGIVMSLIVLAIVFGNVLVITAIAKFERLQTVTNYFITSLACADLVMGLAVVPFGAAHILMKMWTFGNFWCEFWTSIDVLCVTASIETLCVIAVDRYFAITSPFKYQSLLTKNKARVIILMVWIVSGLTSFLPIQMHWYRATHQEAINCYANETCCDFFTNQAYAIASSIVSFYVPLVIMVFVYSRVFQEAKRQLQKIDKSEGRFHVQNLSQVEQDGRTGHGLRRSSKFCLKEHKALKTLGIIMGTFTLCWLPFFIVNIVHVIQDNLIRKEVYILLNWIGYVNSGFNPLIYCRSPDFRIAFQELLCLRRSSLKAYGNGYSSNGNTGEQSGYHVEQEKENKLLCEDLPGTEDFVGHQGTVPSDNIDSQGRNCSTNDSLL
Eya2 phos inh: inhibitors of human Eya2 phosphatase activity; O00167; recombinant Eya2, OMFP fluorescence dephosphorylation (OMFP is methylfluorescein phosphate); Potency, µM (highest dose often 76.9 µM), for inactives: at the highest dose activity, negative = inhibition, usual class: inhibitors; 0.006% of 330,000 active; AID 488837; note: % is set by controls: 0 for no effect and ±100 for the full control effect
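Eya2 (0.2 uM) preincubated 10 min at ambient with compound, then OMFP substrate added at 50 uM; 10 min reaction in 50 mM HEPES pH 7.5, 50 mM NaCl, 5 uM MgCl2, 0.05% BSA, 1 mM DTT. Fluorescence read at Ex 485/Em 525 nm.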
* hit, by the source's call; [ ] = remark or other dose. Unless noted, calls come from the whole dose curve; as a rule, active = well fitted curve in the direction sought with a large enough effect; inconclusive = small, poorly fitted or top-dose-only effect, or another doubt; inactive = no such curve, though single readings can be large; an effect the other way counts as inactive or inconclusive. Potency is the fitted concentration of half-maximal effect.

Screening O=C(CN1CCC(O)CC1)N1c2ccccc2C=Cc2ccccc21 returned BCR signal inh -1.1%, p53 reactivator -6.8%, USP2a inh 10µM*, B2AR arrestin -0.9% and Eya2 phos inh 7.8%.
Screening CCNc1nc(NCC)nc(-n2nc(C)cc2C)n1 returned BCR signal inh inconclusive, p53 reactivator -3.6%, USP2a inh -7.0%, B2AR arrestin 7.94µM* and Eya2 phos inh 1.0%.
Screening C=CCc1c(C)nc2nc(SCC(=O)Nc3ccc(OCC)cc3)nn2c1C returned BCR signal inh -0.8%.
For CCOC(=O)c1cnc(-n2nc(C)cc2C)nc1Nc1ccc(C)cc1 the results were BCR signal inh -5.3%, p53 reactivator 13.6%, USP2a inh 1.5%, B2AR arrestin 0.0% and Eya2 phos inh -8.3%.
O=C(Nc1cccc(C(=O)Nc2ccc(S(=O)(=O)O)c3cc(S(=O)(=O)O)cc(S(=O)(=O)O)c23)c1)Nc1cccc(C(=O)Nc2ccc(S(=O)(=O)O)c3cc(S(=O)(=O)O)cc(S(=O)(=O)O)c23)c1 was read as Eya2 phos inh 26.2%.
Screening O=C1CCCC2=C1C1O[C@](CCCCN3C(=O)c4ccccc4C3=O)(Cc3c1ccc1ccccc31)O2 returned BCR signal inh -5.8%[9.22 µM], USP2a inh -5.7%[7.66 µM], B2AR arrestin -0.5%[9.22 µM] and Eya2 phos inh -7.3%[15.4 µM].
`COc1cc(Nc2c3c(nc4ccccc24)CCC3)cc(OC)c1OC` gave BCR signal inh 20µM*, p53 reactivator -3.3%, USP2a inh -2.9%, B2AR arrestin -0.1% and Eya2 phos inh -16.8%.
Screening CC(=O)Nc1ccc(NC(=O)c2ccc(-n3c(C)ccc3C)cc2)cc1 returned BCR signal inh -17.0%, p53 reactivator 25.1µM*, USP2a inh 0.3%, B2AR arrestin 0.4% and Eya2 phos inh -10.8%.
O=C1C=C(Nc2ccc(Cl)cc2Cl)CC(c2ccco2)C1 (centres undefined) was read as BCR signal inh 12.6µM*, p53 reactivator 2.9%, USP2a inh 0.9%, B2AR arrestin -1.5% and Eya2 phos inh -13.3%.
Screening OCC1OC(n2cnc3c(NC4CCCCC4)ncnc32)C(O)C1O (centres undefined) returned BCR signal inh 12.6µM*, p53 reactivator 1.4%, USP2a inh -1.4%, B2AR arrestin -0.5% and Eya2 phos inh -3.1%.
`CCOC(=O)c1cc(-c2ccccc2)n(-c2cccc(C(=O)NC(C)CC)c2)c1C` (centres undefined) gave BCR signal inh 1.0%.
Cc1cccc(Nc2c3c(nc4ccccc24)CCC3)c1 was read as BCR signal inh 1.0%, p53 reactivator -2.4%, USP2a inh -1.3%, B2AR arrestin 0.0% and Eya2 phos inh 9.8%.
`Cc1ccccc1/C=N/Nc1nc2ccccc2[nH]1` gave BCR signal inh inconclusive, p53 reactivator 0.3%, USP2a inh -1.1%, B2AR arrestin 0.4% and Eya2 phos inh -1.1%.
Screening Cc1ccn2c(Nc3ccc4c(c3)OCO4)c(-c3ccccn3)nc2c1 returned BCR signal inh 3.8%, p53 reactivator 20µM*, USP2a inh inconclusive, B2AR arrestin 0.3% and Eya2 phos inh 1.5%.
Screening CCc1ccccc1NC(=O)CSc1ncccc1C(=O)O returned BCR signal inh -6.1%.
CC(=O)Nc1ccc(NCc2cccs2)cc1 was read as BCR signal inh -15.7%, p53 reactivator -30.9%, USP2a inh 1.2%, B2AR arrestin -0.4% and Eya2 phos inh 6.4%.
Screening Oc1ccc(NCc2cccs2)cc1 returned BCR signal inh -6.4%, p53 reactivator 5.6%, USP2a inh 3.4%, B2AR arrestin 12.6µM* and Eya2 phos inh -1.2%.
N#Cc1c(NC(=O)CSc2ncn[nH]2)sc2c1CCCC2 was read as BCR signal inh 23.1µM*, p53 reactivator -5.2%, USP2a inh -0.6%, B2AR arrestin -0.2% and Eya2 phos inh -15.6%.
`CCOCCCNC(=S)NNC(=O)CCn1nc(C)c(Br)c1C` gave BCR signal inh inconclusive, p53 reactivator -0.3%, USP2a inh -3.8%, B2AR arrestin 0.0% and Eya2 phos inh -24.4%.
For CCc1c(C(=O)NCCc2ccc(N3CCCCC3)cc2)[nH]c2ccc(Cl)cc12 the results were Eya2 phos inh -8.7%.

Screening results from PubChem BioAssay.
